Compound activity from PubChem BioAssay.
HTT cytoprotect = Huntington cell model cytoprotection by ATP luminescence | PC12 HTT-Q103 induced, cytoprotection, ATP luminescence, 40 h | Potency, µM (highest dose often 56.4 µM), without a hit: cytoprotection (ATP increase), hits mostly activators | 230,000 tested, 0.14% active; also: potency is read from the fitted curve at half-maximal effect; % of control where 0% means no effect; nearly all actives have a fitted effect of over 45% in size
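Quantitative HTS on tebufenozide-induced (100 nM) PC12 cells expressing HTTQ103 exon 1–GFP; compounds tested as a concentration series; survival measured via cellular ATP.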
HTT aggregate = inhibitors of mutant huntingtin aggregate formation in PC12 cells; PC12 HttQ103-GFP aggregates, Acumen cytometry, 40 h; Potency, µM (highest dose often 46.1 µM), for inactives: at the highest dose activity change, negative = inhibition, actives largely listed as inhibitors; 220,000 tested, 1.1% active; AID 1688; also: potency is read from the fitted curve at half-maximal effect; % is scaled to controls: 0 for no effect and ±100 for the full control effect; nearly all actives have a fitted effect of over 60% in size
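Ecdysone-promoter PC12 model expressing HTT exon 1 Q103 fused to GFP, induced by tebufenozide at 100 nM final. Compounds titrated; aggregates sized 1–25 µm scored on a 488 nm laser cytometer.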
RGS12 GoLoco inh = inhibitors of human Gai1-RGS12 GoLoco interaction (red fluorophore); Potency, µM (doses to about 61.6 µM), without a hit: top-dose activity, negative = inhibition, actives largely listed as inhibitors; 230,000 tested, 0.44% active; AID 880; Gai1:RGS12 GoLoco peptide FP, rhodamine, 10 min; active = well fitted inhibition curve with a large enough effect, not every such curve was filed as active; inactive = no such curve, though single readings can be large or run the other way; also: potency is read from the fitted curve at half-maximal effect; % is scaled to controls: 0 for no effect and ±100 for the full control effect; nearly all actives have a fitted effect of over 30% in size
Target sequence (P63096 whole entry, looked up): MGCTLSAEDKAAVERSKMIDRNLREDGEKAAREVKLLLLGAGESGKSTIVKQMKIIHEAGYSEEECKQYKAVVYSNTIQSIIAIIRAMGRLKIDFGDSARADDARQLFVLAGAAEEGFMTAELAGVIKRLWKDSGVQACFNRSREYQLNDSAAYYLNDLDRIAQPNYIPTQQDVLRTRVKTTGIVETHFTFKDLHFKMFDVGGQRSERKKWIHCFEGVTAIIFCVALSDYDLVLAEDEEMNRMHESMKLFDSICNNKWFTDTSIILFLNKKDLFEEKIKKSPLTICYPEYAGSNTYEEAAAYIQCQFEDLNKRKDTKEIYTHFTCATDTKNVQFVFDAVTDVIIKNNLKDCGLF
Coupling enz = counter-screen for Giardia aldolase inhibitors: coupling enzyme system; 290,000 tested, 0.67% active; activity change, negative = inhibition, % at 58.2 µM, hits read low; coupling enzyme system counterscreen, AmpLite Red fluorescence; in the data active = activity change below about -30%; also: % is scaled to controls: 0 for no effect and ±100 for the full control effect
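Counterscreen of the coupled detection system alone, without aldolase: glyceraldehyde-3-phosphate coupling enzymes plus AmpLite Red readout. Compounds at 57.5 uM final, 10 min RT preincubation, 20 min RT reaction, fluorescence 525/598 nm.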
KDM4E inh = blocks human JMJD2E demethylase activity; B2RXH2; JMJD2E catalytic domain, FDH-coupled NADH fluorescence (FDH is formaldehyde dehydrogenase); Potency, µM (highest dose often 57.1 µM), for the others: at the highest dose activity change, negative = inhibition, actives largely listed as inhibitors; 230,000 tested, 1.6% active; active = well fitted inhibition curve with a large enough effect, not every such curve was filed as active; inconclusive = small, poorly fitted or top-dose-only effect, or another doubt; inactive = no such curve, though single readings can be large or run the other way;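 also: potency is read from the fitted curve at half-maximal effect; 0% = wells with enzyme and -100% = buffer wells without enzyme; nearly all actives have a fitted effect of over 50% in size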
VDR inh = blocks the human vitamin D receptor; VDR-SRC2-3 peptide fluorescence polarization, 2 h; Potency, µM, for inactives: max response, negative = inhibition, usual class: inhibitors; 400,000 tested, 0.93% active; AID 504847; also: potency is read from the fitted curve at half-maximal effect; % is scaled to controls: 0 for no effect and ±100 for the full control effect
Target sequence (P11473 whole entry, looked up): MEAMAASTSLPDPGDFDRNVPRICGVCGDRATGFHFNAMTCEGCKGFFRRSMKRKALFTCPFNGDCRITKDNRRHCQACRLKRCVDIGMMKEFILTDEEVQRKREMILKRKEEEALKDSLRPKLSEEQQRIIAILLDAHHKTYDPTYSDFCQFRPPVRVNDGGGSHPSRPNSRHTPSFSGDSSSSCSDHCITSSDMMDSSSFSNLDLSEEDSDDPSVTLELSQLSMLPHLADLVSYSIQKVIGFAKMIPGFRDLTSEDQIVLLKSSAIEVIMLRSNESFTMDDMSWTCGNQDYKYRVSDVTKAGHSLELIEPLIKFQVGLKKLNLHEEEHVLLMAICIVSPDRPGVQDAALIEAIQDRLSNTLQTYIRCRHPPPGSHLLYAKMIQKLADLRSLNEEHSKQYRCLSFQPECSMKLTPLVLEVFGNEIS
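The screen uses fluorescence polarization to detect compounds that interfere with recruitment of the SRC2-3 coactivator peptide to VDR; plates are read after 2 h at room temperature.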
An asterisk follows results filed as active; ? = inconclusive; nt = not tested or not shown; ! = not confirmed by another sample; [ ] = dose if it differs, or a comment. An excerpt weighted towards active compounds, which were near 2.3% of everything screened. Unless noted, calls follow the shape of the dose curve; as a rule, active = well fitted curve in the direction sought with a large enough effect; inconclusive = small, poorly fitted or top-dose-only effect, or another doubt; inactive = no such curve, though single readings can be large; an effect the other way counts as inactive or inconclusive.

SMILES	HTT cytoprotect	HTT aggregate	RGS12 GoLoco inh	Coupling enz	KDM4E inh	VDR inh
O=C(O)c1cc(NN=C2c3ccccc3-c3ccccc32)ccc1Cl	nt	nt	nt	7	nt	-7%
Cc1ccc2cc(C(c3nnnn3CC3CCCO3)N3CCc4ccccc4C3)c(=O)[nH]c2c1 (stereo unspecified)	3%[10 µM]	-5%	4%	-38*	?	1%
Oc1ccc(/C=N/Nc2cc(N3CCCC3)nc(N3CCCC3)n2)cc1O	10%[10 µM]	-28%	12%	-37*	14µM*	-25%
N#Cc1ccc(CN2CCN(C(=O)c3ccc(S(=O)(=O)NCc4ccco4)cc3)CC2)cc1	nt	nt	nt	nt	nt	-18%
CN(Cc1ccco1)c1nc(-c2cccnc2)nc2ccccc12	4%	nt	-3%	1	nt	32µM*
CC(C)(C)OC(=O)N1CCC(c2c(C(=O)Nc3ccc4c(c3)OCCO4)cnn2-c2ccc(F)cc2)CC1	nt	nt	nt	nt	nt	2%
COc1ccc(CNC(=O)CCS(=O)(=O)c2cccc3nonc23)cc1	3.5µM*	6.3µM*	-1%	-5	-11%	-11%
CC1=C/C(=C(/c2ccc(O)c(C)c2)c2ccccc2C(=O)O)C=CC1=O	23%[10 µM]	nt	1%[14.2 µM]	nt	nt	nt
Cc1nc2[nH]c(=S)[nH]c2c(=O)[nH]1	nt	nt	nt	nt	nt	-3%
CC(C)(C)NC(=S)NCC1CC1	12%[10 µM]	-6%[9.22 µM]	10%	-1	3%	-10%
CC(C)(C)c1onc(OCP(=O)(O)O)c1C[C@@H](N)C(=O)O	-5%[1.9 µM]	nt	nt	nt	nt	nt
C/C(CCc1ccco1)=N\NC(=O)CNc1cccc2ccccc12	-4%	-12%	14%	-55*	?	-10%
COc1ccc(C2=Nn3c(nnc3-c3ccccc3F)SC2)cc1OCC1CC1	nt	nt	nt	nt	nt	1%
COc1ccc(NS(=O)(=O)c2ccc(C(=O)N3CCN(c4ccc(F)cc4)CC3)cc2)cc1	nt	nt	nt	nt	nt	13%
CC(C)(C)C1CCc2c(sc(N)c2C(N)=O)C1 (stereo unspecified)	-35%	7%	76%	-19	?	79µM*
O=C(c1ccco1)N1CCC2(CCN(Cc3ccccc3)CC2)CC1	13%	nt	8%	0	nt	9%
O=C1NC(c2cccs2)Nc2ccccc21 (stereo unspecified)	-12%	7%	11%	1	?	-19%
CCCOc1ccc(NC(=O)CC2C(=O)N(c3ccc(C)cc3)C(=O)N2C(C)C)cc1 (stereo unspecified)	nt	nt	nt	nt	nt	4%
CC(C)(C)c1ccc(C2=NC(=O)C(CC(=O)O)S2)cc1 (stereo unspecified)	-8%[10 µM]	1%[9.22 µM]	25%	1	-18%	25µM*
CCc1c(C(=O)NCCc2ccc(N3CCCCC3)cc2)[nH]c2ccc(Cl)cc12	nt	nt	nt	nt	nt	-2%
CC(C)(C)OC(=O)[C@H]([C@@H]1N[C@@H](C(=O)O)C(C)(C)S1)N1C(=O)c2ccccc2C1=O	1%[10 µM]	nt	nt	nt	nt	nt
N#Cc1cccc(-n2nnnc2-c2ccccn2)c1	3%[10 µM]	11µM*	nt	1	?	3%
Cc1ccc(CSC(Nc2ccc(F)cc2)=C(C#N)C#N)cc1	-30%[10 µM]	6.3µM*	-4%	0	-2%	-13%
Cc1cccn2c(=O)c(/C=C(\C#N)C(=O)NC3CCS(=O)(=O)C3)c(N3CCC(C)CC3)nc12 (stereo unspecified)	16%[10 µM]	-6%	4%	-3	?	-3%
COc1ccc(-n2nc([N+](=O)[O-])c(=NCCC3=CCCCC3)n2O)cc1	-126%	5%[9.22 µM]	11%	0	-9%	-26%
SMILES	HTT cytoprotect	HTT aggregate	RGS12 GoLoco inh	Coupling enz	KDM4E inh	VDR inh
CCCCCCCCCCCCCC[N+](C)(C)C	-107%	16µM*	nt	nt	nt	2%
COc1ccccc1N1CCN(Cc2c[nH]c3ccccc23)CC1	-13%[10 µM]	-19%[9.22 µM]	-43%	-1	-4%	5%
NC(CSS(=O)(=O)O)=NCCC12CC3CC(CC(O)(C3)C1)C2	23%[10 µM]	11%	-17%	-2	-6%	40µM*
O=C(Nc1ccc(Oc2ccccc2)cc1)C1CCN(c2c3c(nc4ncnn24)CCC3)CC1	-66%	8.9µM*	-2%	1	-7%	2%
O=C(c1cc(Br)ccc1O)c1cc(Br)ccc1O	3%[10 µM]	nt	6%[14.2 µM]	nt	nt	nt
Cc1cccc2cc(-c3ccccc3)c(-c3ccccc3)c[n+]12	nt	18µM*	-3%	-1	?	-6%
CC(=O)N1c2ccccc2[C@@H](C)[C@@H]1C	nt	nt	nt	nt	nt	-12%
CCOc1ccc(-c2nc(SCC(=O)NC3CCCC3)c(-c3ccccc3)[nH]2)cc1OC	nt	nt	nt	nt	nt	-6%
Cc1cccc(NC2=C(C#N)C(=O)NC3(CCCC3)S2)c1	-20%[10 µM]	-13%[9.22 µM]	8%	4	12%	20µM*
Cc1ccc(NNS(=O)(=O)c2ccc(C)cc2)cc1	-34%	12%	-42%	nt	18µM*	?
CCOc1ccc(NC(=S)N2CCCN(Cc3cc(C)ccc3C)C2)cc1	-46%	28µM*	0%	-4	40%	3%
COC(=O)c1ccc(N2NC(=O)/C(=C/c3cc(OC)c(OC)c(OC)c3)C2=O)cc1	nt	nt	nt	7	nt	71µM*
C=CCn1c(P(=O)(O)c2ccccc2)nc2ccccc21	-40%	8%	5.6µM*	2	-1%	-26%
[C-]#[N+][C@H](O[C@@H]1O[C@H](CO)[C@@H](O)[C@H](O)[C@H]1O)c1ccccc1	nt	nt	nt	nt	nt	-1%
Cc1ccc(N2C(=O)CC(Sc3ncn[nH]3)C2=O)cc1C (stereo unspecified)	-21%	-6%	40%	2	1.3µM*	-1%
CCCCCCCCCn1c2c(c(=N)c3c1CCC3)CCC2	-52%[10 µM]	1.3µM*	-1%	0	-2%	-24%
Cc1noc(C)c1-c1ccc2ncnc(NC3CCNCC3)c2c1	-17%	nt	4%	3	nt	45µM*
COC(=O)c1c(Cl)c2n3ccccc3c(C)c(-c3ccccc3)c-2c1C(=O)OC	21%[10 µM]	-15%	14µM*	-19	?	-20%
Cc1ccc2oc(C(=O)NCC(c3ccco3)N(C)C)c(C)c2c1 (stereo unspecified)	nt	nt	nt	2	nt	-5%
O=C1C=CC(=O)N1c1ccc2c(c1)C(NC(=O)C(F)(F)F)c1ccccc1-2 (stereo unspecified)	nt	nt	nt	nt	nt	45µM*
CCc1cc[n+](C2=C([O-])c3ccccc3C(=O)/C2=N\S(=O)(=O)c2cccs2)cc1	nt	?	33%	-55*	?	2%
CC(C)c1ccc(N(CC(=O)NC2CCCC2)C(=O)CCC(=O)Nc2ccccn2)cc1	nt	nt	nt	0	nt	-30%
O=S(=O)(Nc1ccccc1F)c1cccc(NC(=S)NCCN2CCOCC2)c1	nt	nt	nt	nt	nt	35µM*
